Only some compounds are listed: those with a hit (about 11% of all), similar ones and a draw of the others.
Pf growth 48h – inhibits P. falciparum growth in the first generation, 48 h; P. falciparum luciferase growth in erythrocytes, 48 h; Potency, µM (doses to about 28.7 µM), inactives show at the top dose activity change, negative = inhibition, most hits filed as inhibitors; 310,000 compounds, 5.9% hits; AID 504832; further: on the % scale 0 is the no-effect control and ±100 the full control effect
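Firefly luciferase activity from engineered P. falciparum reports growth; inhibitors lower the luminescent signal. Cultures contained 2% hematocrit erythrocytes at 0.1% final parasitemia.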
Pf growth 96h – P. falciparum growth inhibition at 96 hour, primary screen for plastid delayed-death inhibitors. Potency, µM (titrated, usually from 28.7 µM), inactives show top-dose activity change, negative = inhibition, most hits filed as inhibitors. 320,000 compounds, 6.9% hits. P. falciparum luciferase reporter growth, 96 h; further: on the % scale 0 is the no-effect control and ±100 the full control effect
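Parasite growth measured via integrated firefly luciferase reporter in P. falciparum. Infected erythrocytes at 2% hematocrit, 0.05% parasitemia final were treated 96 hours at 37 C under 5% CO2, and luminescence was read.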
Vaccinia mCherry – vaccinia inhibition (mCherry reporter) | Potency, µM (titrated, usually from 36.5 µM), inactives show at the top dose activity change, negative = inhibition, hits mostly inhibitors | Vaccinia virus mCherry reporter infection, fluorescence | 310,000 compounds, 0.63% hits; calls by dose curve; tested in A549 cells; further: on the % scale 0 is the no-effect control and ±100 the full control effect; nearly all actives have a fitted effect of over 35% in size
NS1 function inh – blocks influenza NS1 protein function | Potency, µM (doses to about 46.1 µM), for the others: at the top dose activity, positive = more growth | 270,000 compounds, 0.4% hits | AID 2326; calls by dose curve; further: actives are rising curves; nearly all actives have a fitted effect of over 50% in size
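S. cerevisiae expressing influenza A NS1, grown in glucose, washed, then diluted 1:100 into pH 6.0 -URA galactose medium with 23 nl compound. Growth recovery read as OD600; NS1-free strain serves as control.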
Vaccinia Venus – vaccinia inhibition (Venus reporter); Potency, µM (doses to about 36.5 µM), for the others: at the top dose activity change, negative = inhibition, most hits filed as inhibitors; AID 720580; Vaccinia virus Venus reporter expression, fluorescence; 330,000 compounds, 0.46% hits; calls by dose curve; tested in A549 cells; further: on the % scale 0 is the no-effect control and ±100 the full control effect; nearly all actives have a fitted effect of over 30% in size
HCV inhibitor – blocks hepatitis C virus; Huh7.5.1 HCVcc-Cre infection, luciferase reporter, 44 h; 340,000 compounds, 3.4% hits; Potency, µM (doses to about 41.8 µM), for the others: at the top dose activity change, negative = inhibition, actives largely listed as inhibitors; AID 651820; further: on the % scale 0 is the no-effect control and ±100 the full control effect
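Reporter virus HCVcc-Cre (~0.5 moi) infects cells exposed to compound; seeding density 1,000 cells/well with 4 h settling beforehand. Luminescence, 15 sec read, taken 44 h post-infection following a 15 min RT substrate incubation.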
* = called active by the depositor; [ ] = remark or other dose. Unless noted, the call rests on the fitted dose curve; in most records, active means well fitted inhibition curve with a large enough effect; inconclusive means small, poorly fitted or top-dose-only effect, or another doubt; inactive means no such curve, though single readings can be large or run the other way. Potency means the concentration at half of the fitted maximal effect.

Results for Cc1ccc(NC(=O)Nc2cccn(Cc3c(F)cccc3Cl)c2=O)cc1 ?
Pf growth 48h: -20%; Pf growth 96h: 5.2µM*; NS1 function inh: -2%; HCV inhibitor: 11µM*

How did C=CC(=O)Nc1cccc(N(C)c2ccnc(Nc3ccc(N4CCN(C)CC4)cc3)n2)c1 do in these assays?
Vaccinia mCherry: inconclusive; Vaccinia Venus: 4.5µM*; HCV inhibitor: inconclusive

How did Cc1cc(-c2ccnc(-n3ncc(C(=O)NCCc4cccnc4)c3C)n2)c(C)s1 do in these assays?
Vaccinia mCherry: -13%; Vaccinia Venus: -27%

What do the screens show for `CN1CCN(c2nc3c(c(=O)[nH]c(=O)n3C)n2CCSc2nnnn2-c2ccccc2)CC1`?
Pf growth 48h: -1%; Pf growth 96h: 5%; NS1 function inh: 4%; HCV inhibitor: -3%

How did O=C(c1ccc2c(=O)n(Cc3ccc4c(c3)OCO4)c(=O)[nH]c2c1)N1CCN(c2ccccc2)CC1 do in these assays?
Pf growth 48h: -9%; Pf growth 96h: 12µM*; NS1 function inh: 10%; HCV inhibitor: 16%

What do the screens show for `CC(C)[C@]1(c2ccccc2)ON(c2ccccc2C(F)(F)F)C1=O`?
Pf growth 48h: 1.9µM*; Pf growth 96h: 4.7µM*; HCV inhibitor: -8%

What do the screens show for `O=C(Cc1cccs1)N1CCCC(c2nc3c(nnn3Cc3ccc(F)cc3)c(=O)[nH]2)C1` (stereo unspecified)?
Pf growth 48h: inconclusive; Pf growth 96h: -17%; NS1 function inh: -1%; HCV inhibitor: 15%

Results for C=CCN(c1ccccc1C(=O)O)S(=O)(=O)c1ccc(NC(=O)OC)cc1 ?
Pf growth 48h: 2.3µM*; Pf growth 96h: 48%; Vaccinia mCherry: inactive; NS1 function inh: inconclusive; Vaccinia Venus: 3%; HCV inhibitor: -10%

Results for Clc1cccc(Cl)c1/C=N\Nc1nccs1 ?
Pf growth 48h: inconclusive; Pf growth 96h: 9.3µM*; Vaccinia mCherry: -23%; NS1 function inh: 9%; Vaccinia Venus: -22%; HCV inhibitor: -14%

How did Cc1c(NCc2ccccc2O)c(=O)n(-c2ccccc2)n1C do in these assays?
Pf growth 48h: 1%; Pf growth 96h: 6%; Vaccinia mCherry: inactive; NS1 function inh: 21%; Vaccinia Venus: -2%; HCV inhibitor: 10%

Results for COc1ccc(C(C)=O)cc1COc1ccc([N+](=O)[O-])c(C)c1 ?
Pf growth 48h: -6%; Pf growth 96h: 22%[5.75 µM]; Vaccinia mCherry: -11%; Vaccinia Venus: -6%; HCV inhibitor: inconclusive

What do the screens show for `Cc1ccc(N2C(=O)c3ccccc3C2C(=O)c2ccc(C)c(C)c2O)cc1` (stereo unspecified)?
Pf growth 48h: inconclusive; Pf growth 96h: 5.2µM*; Vaccinia mCherry: inactive; NS1 function inh: 1%; Vaccinia Venus: -14%; HCV inhibitor: -29%

Results for COc1ccc(-c2c(C#N)c(N)nc3c2CCc2ccccc2-3)cc1OC ?
Pf growth 48h: 2.3µM*; Pf growth 96h: 7.4µM*; NS1 function inh: -26%; HCV inhibitor: 11µM*

Results for COC(=O)CC1C(=O)NCCN1C(=S)Nc1ccc(F)cc1 (stereo unspecified) ?
Pf growth 48h: 24%; Pf growth 96h: 3.7µM*; Vaccinia mCherry: inactive; NS1 function inh: 2%; Vaccinia Venus: -11%; HCV inhibitor: 0%

Results for CCSc1nc(-c2ccc(OC)cc2)cc(-c2ccccc2)c1C#N ?
Pf growth 96h: 13µM*; NS1 function inh: 3%; HCV inhibitor: inconclusive

What do the screens show for `COc1ccc(Cl)cc1C(=O)NNC(=O)COC(=O)c1cccs1`?
Vaccinia mCherry: inactive; Vaccinia Venus: 0%; HCV inhibitor: 7%

Results for c1ccc(-[n+]2nc(Nc3cccc4ccccc34)sc2-c2c3ccccc3cc3ccccc23)cc1 ?
Pf growth 48h: 1µM*; Pf growth 96h: 0.83µM*; Vaccinia mCherry: inactive; Vaccinia Venus: -29%; HCV inhibitor: 3.5µM*

Results for COc1ccc(-c2nnc(NC(=O)c3c(OC)cccc3OC)s2)cc1 ?
Pf growth 48h: 0%; Pf growth 96h: 133%; NS1 function inh: 7%; HCV inhibitor: -22%

How did Cc1cc(C)n(-c2ccc(NC(=O)C3CCCCN3C(=O)c3occc3C)cc2)n1 (stereo unspecified) do in these assays?
Pf growth 48h: -15%; Pf growth 96h: 6%; NS1 function inh: 1%; HCV inhibitor: -12%

How did Clc1cccc(C[n+]2cc(-c3ccccc3)n3c2CCC3)c1 do in these assays?
Pf growth 48h: 2.1µM*; Pf growth 96h: 0.19µM*; Vaccinia mCherry: 0%; NS1 function inh: 8%; Vaccinia Venus: -29%; HCV inhibitor: 8%

How did Cn1nc([N+](=O)[O-])nc1Oc1ccccc1F do in these assays?
Pf growth 48h: -1%; Pf growth 96h: 13µM*; Vaccinia mCherry: -1%; NS1 function inh: 3%; Vaccinia Venus: -7%; HCV inhibitor: 29%

How did Cc1ccc(Cl)cc1N1CCN(C(=O)C2CCN(S(=O)(=O)c3cn(C)cn3)CC2)CC1 do in these assays?
Vaccinia mCherry: -15%; Vaccinia Venus: -9%

How did Nc1cc2nc3ccccc3oc-2cc1=O do in these assays?
Pf growth 48h: 4.7µM*; Pf growth 96h: 4.7µM*; Vaccinia mCherry: inconclusive; NS1 function inh: -64%; Vaccinia Venus: inconclusive; HCV inhibitor: 0%

How did O=[N+]([O-])c1ccc2c(c1)/C(=N\O)c1ccccc1-2 do in these assays?
Pf growth 48h: 5%; Pf growth 96h: 30%; Vaccinia mCherry: -10%; NS1 function inh: 7%; Vaccinia Venus: -14%; HCV inhibitor: inconclusive

Results for COc1cccc(=O)c2c(C)n(CC(=O)c3ccccc3)c(C)c12 ?
Pf growth 48h: inconclusive; Pf growth 96h: 293%; Vaccinia mCherry: inactive; NS1 function inh: 5%; Vaccinia Venus: 0%; HCV inhibitor: -25%

Results for O=C(N/N=C/c1cccc2ccccc12)c1ccccc1Cl ?
Pf growth 48h: -7%[0.00184 µM]; Pf growth 96h: 29%; Vaccinia mCherry: 0%; NS1 function inh: -44%; Vaccinia Venus: -25%; HCV inhibitor: -25%

How did CC(C)(C)c1ccc(C(=O)NC(=S)Nc2ccc(N3CCOCC3)cc2)cc1 do in these assays?
Pf growth 48h: inconclusive; Pf growth 96h: 12µM*; Vaccinia mCherry: -7%; NS1 function inh: 0%; Vaccinia Venus: -10%; HCV inhibitor: 3%

Results for O=C(CN1CCCc2ccccc21)Nc1cccc(S(=O)(=O)N2CCOCC2)c1 ?
Pf growth 48h: inconclusive; Pf growth 96h: inconclusive; Vaccinia mCherry: -16%; Vaccinia Venus: -8%; HCV inhibitor: -12%

Results for COc1ccc(CCNC2=CC(=O)N(c3ccc(F)cc3)C2=O)cc1 ?
Pf growth 48h: 1%; Pf growth 96h: 3.3µM*; Vaccinia mCherry: inactive; Vaccinia Venus: -7%; HCV inhibitor: -11%

Screening data: PubChem BioAssay, National Center for Advancing Translational Sciences (NCATS)
